We go through 14 compounds from PubChem BioAssay (NCI).

Each structure is given as a SMILES string. Several values for one entry are separate records, joined by “and”; a condition that tells them apart may be missing. Equal values may be shown once. Compounds without any hit were thinned out: in the full panel of roughly 83,000, 20% have a hit.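 48-hour exposure, single concentration, 96-well plates; percent growth endpoint where 0 means no net growth. Active: below 10.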 Activity calls are given as the source filed them.

Experiment in all cases: NCI-60 one-dose screen, 48 h (100 = growth as untreated, 0 = no growth, -100 = all killed)
Settings in all cases: 10 µM unless noted

For assay [1], the system named is T-47D breast.
The subject of assay [2] is BT-549 breast.
The subject of assay [3] is MDA-MB-435 melanoma.
Assay [4] deals with SW-620 colon.
The subject of assay [5] is MCF7 breast.
Assay [6] deals with HCT-116 colon.
Assay [7] relates to HCC-2998 colon.
Assay [8] concerns KM12 colon.

Turning to `CCN(CC)CCOc1ccccc1C`, the growth in assay [1] is 98.3% (inactive); in assay [2] it was 102% (inactive); in assay [3] it was 106% (inactive); in assay [4], 107% (inactive); in assay [5], 100% (inactive); in assay [6] it was 98.3% (inactive). For the same compound, the growth in assay [7] and in assay [8] was 107% (inactive) throughout.

In the case of `CCn1cc(C(=O)NN=C2CCCC2)c(=O)c2ccc(C)nc21`, the growth is 89% (inactive) in assay [1]; 83.5% (inactive) in assay [2]; 86.9% (inactive) in assay [3]; 93% (inactive) in assay [4]; 83.4% (inactive) in assay [5]; 89.1% (inactive) in assay [6]. The growth was 89.6% (inactive) in assay [7] and 94.7% (inactive) in assay [8].

In the case of `CN1CCN(CCNC(=O)c2cccc(CN3c4cccc5c4C(=Cc4cccnc43)N(C)C5=O)c2)CC1`, the growth was 34.8% (inactive) in assay [1]; 57.5% (inactive) in assay [2]; 39.8% (inactive) in assay [3]; 52.7% (inactive) in assay [4]; 16.6% (inactive) in assay [5]; 25.8% (inactive) in assay [6]. The growth in assay [7] was 39.8% (inactive); in assay [8], 44.6% (inactive).

As for `CCCCCCCCCCCCCCCC[N+](C)(C)CCN(Cc1ccc(OC)cc1)c1ncccn1`, the growth in assay [1] is -5.46% (active) and 42.2% (inactive); in assay [2], -75% (active) and 61.8% (inactive); in assay [3] it was -96.8% (active); in assay [4], -86% (active) and 76.9% (inactive); in assay [5] it was 20.1% (inactive) and 47.6% (inactive); in assay [6], -85.6% (active) and -62.4% (active). The growth is -76% (active) and 50.2% (inactive) in assay [7]; -100% (active) and 33.6% (inactive) in assay [8].

With `C/C=C(\C)C(=O)N[C@H]1CC[C@]2(C)C3CC[C@@]4(C)C(CC[C@@H]4C(C)N(C)C)C3CCC2[C@H]1OC(C)=O` (some centres not stated), the growth in assay [1] is -43.5% (active); in assay [2], -11% (active); in assay [3], -56.8% (active); in assay [4], -93% (active); in assay [5] it was -27% (active); in assay [6], -83.3% (active). The growth in assay [7] was -85.4% (active); in assay [8], -48.1% (active).

Regarding `Nc1nc(Nc2cccnc2)sc1C(=O)c1ccccc1F`, the growth in assay [1] was 33% (inactive); in assay [2], 12.2% (inactive); in assay [3], 39.2% (inactive); in assay [4], 34.5% (inactive); in assay [5], 9.37% (active); in assay [6] it was 3.8% (active). The growth in assay [7] was 69.5% (inactive); in assay [8] it was 5.5% (active).

For `CC(=NCc1ccccc1)c1ccc(O)cc1O`, the growth in assay [1] is 92.2% (inactive); in assay [2], 91.9% (inactive); in assay [3], 114% (inactive); in assay [4], 109% (inactive); in assay [5], 97.8% (inactive); in assay [6], 104% (inactive). Further, the growth in assay [7] is 92.5% (inactive); in assay [8] it was 104% (inactive).

Regarding `COc1cccc(C2C(C#N)=C(N)Oc3cc(OCCCCCC[P+](c4ccccc4)(c4ccccc4)c4ccccc4)ccc32)c1` (configuration not stated), the growth is -32.9% (active) in assay [1]; -54.3% (active) in assay [2]; -77.6% (active) in assay [3]; -31.7% (active) in assay [4]; -39.2% (active) in assay [5]; -81% (active) in assay [6]. Moreover, the values for the growth in assay [7] and in assay [8] were -68.6% (active) and -77% (active), respectively.

For `Cn1cc(-c2nonc2-c2cn(C)c3ccc(Br)cc23)c2ccccc21`, the growth is 23.6% (inactive) in assay [1]; 34% (inactive) in assay [2]; -20.3% (active) in assay [3]; 14.7% (inactive) in assay [4]; 15.4% (inactive) in assay [5]; 17.1% (inactive) in assay [6]. Also, the growth in assay [7] is 67.9% (inactive); in assay [8], 23.3% (inactive).

As to `CC(=O)N1N=C(c2ccc(F)cc2)CC1c1sc(N(C)Cc2ccccc2)nc1Cl` (configuration not stated), the growth was 74.1% (inactive) in assay [1]; 95.2% (inactive) in assay [2]; 96.5% (inactive) in assay [3]; 99.4% (inactive) in assay [4]; 76% (inactive) in assay [5]; 84.5% (inactive) in assay [6]. Also, the growth was 91.2% (inactive) in assay [7] and 92.4% (inactive) in assay [8].

For the compound `COc1cc(/C=C2/C=C(c3ccc(C(C)(C)C)cc3)N(CCc3ccc(S(N)(=O)=O)cc3)C2=O)cc(OC)c1OC`, the growth is 18.2% (inactive) in assay [1]; 48.1% (inactive) in assay [2]; 52.8% (inactive) in assay [3]; 63.3% (inactive) in assay [4]; 13.1% (inactive) in assay [5]; 23.5% (inactive) in assay [6]. The results for the growth in assay [7] and in assay [8] were 32.2% (inactive) and 43.8% (inactive), respectively.

With `CN1CCN(CCCN2c3ccccc3Sc3ccc(Cl)cc32)CC1`, the growth in assay [1] is 63.5% (inactive); in assay [2], 85.8% (inactive) and 91.1% (inactive); in assay [3], 30.3% (inactive) and 42.4% (inactive); in assay [4], 83.2% (inactive) and 94% (inactive); in assay [5] it was 37.2% (inactive) and 63.8% (inactive); in assay [6], 57.5% (inactive) and 70.6% (inactive). Besides, the growth was 66.8% (inactive) in assay [7]; 73.8% (inactive) and 98.2% (inactive) in assay [8].

With `Cc1ccc(/C=C/c2c(C(=O)/C=C/c3ccccc3)c(C)nc3ccccc23)cc1`, the growth was 16.1% (inactive) in assay [1]; 41.5% (inactive) in assay [2]; -45.4% (active) in assay [3]; 3.35% (active) in assay [4]; 12.6% (inactive) in assay [5]; -54.7% (active) in assay [6]. Besides, the results for the growth in assay [7] and in assay [8] were 20.6% (inactive) and 13.1% (inactive), respectively.

On to `CC1(Cc2ccccc2)CC2=C(C(=O)O1)C(c1ccccc1)NC(=O)N2` (configuration not stated), for which the growth in assay [1] was 97% (inactive); in assay [2], 104% (inactive); in assay [3] it was 99.4% (inactive); in assay [4], 106% (inactive); in assay [5], 105% (inactive); in assay [6], 86.9% (inactive). Also, the growth is 94.9% (inactive) in assay [7] and 107% (inactive) in assay [8].
